Luc counter = Counterscreen for Luciferase (Kinase-Glo TM) Inhibition; Luciferin 4-monooxygenase (Photuris pensylvanica), Q27757; Kinase-Glo luciferase, ATP luminescence, 8 min; Potency, µM (highest dose often 38.3 µM), for the others: at the top dose activity change, negative = inhibition, usual class: inhibitors; actives 0.28% (n = 200,000); active means well fitted inhibition curve with a large enough effect; inconclusive means small, poorly fitted or top-dose-only effect; further: potency means the concentration at half of the fitted maximal effect; nearly all actives have a fitted effect of over 60% in size
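Substrate mix (final 50 mM imidazole pH 7.2, 50 mM KCl, 7 mM MgCl2, 10 uM ATP, 0.01% Tween 20, 0.05% BSA) plus pin-tool compound, then Kinase-Glo detection mix; 8 min ambient, luminescence read.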
KCNH2 3.1 inh = qHTS for Inhibitors of KCHN2 3.1: Mutant qHTS; Potassium voltage-gated channel subfamily H member 2, brain isoform KCNH2 3.1 (human); actives 0.95% (n = 340,000); activity change, % (tested at about 1.8 µM); U2OS KCNH2 3.1, thallium flux FluxOr; hits give low values; AID 720553, 2013;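 active means maximum activity change below -70%; inconclusive means maximum activity change from -70% to -50%; inactive means maximum activity change above -50%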;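 further: thallium influx rate constant from kinetic fluorescence after stimulation buffer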
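Normalized rate constant (relative to positive and negative DMSO controls) derived from a 2 min kinetic fluorescence read after stimulation; U2OS cells expressing the 3.1 isoform via virus at 1.77 x 10^8 /mL.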
hERG WT inh = qHTS for Inhibitors of KCHN2 3.1: Wildtype qHTS; U2OS, BacMam KCNH2, thallium flux FluxOr; hits give low values; AID 720551, 2013; actives 0.37% (n = 340,000); Voltage-gated inwardly rectifying potassium channel KCNH2 (Homo sapiens), Q12809; activity change, % at 1.84 µM;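 active means maximum activity change below -70%; inconclusive means maximum activity change between -70% and -50%; inactive means maximum activity change above -50%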
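U2OS cells were transduced with wild-type KCNH2 virus (2.03 x 10^8 / mL) for 4 h at room temperature, then cultured overnight at 37 C. Thallium flux was read with FluxOr dye. Rate constants were normalized to DMSO controls.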
* hit, by the source's call; ? = inconclusive; . = no result given; [ ] = dose if it differs, or a comment. Hits are enriched below; roughly 1.2% of the tested compounds scored in any of these assays. On the % scale 0 is the no-effect control and ±100 the full control effect.

SMILES	Luc counter	KCNH2 3.1 inh	hERG WT inh
O=C(NCc1ccccc1C(F)(F)F)C12CN(Cc3ccccc3)CC1C(c1ccc([N+](=O)[O-])cc1)=NO2 (configuration not stated)	2%	-118*	-33
COc1ccc(-c2nc3ccccc3n2Cc2ccc(C)cc2)cc1	-4%	.	-122*
Cc1ccc(CSc2nc3ccncc3[nH]2)cc1	11µM*	-6	-1
O=C1CC(=O)Nc2cc(S(=O)(=O)NCc3cccs3)ccc2N1	.	-23	-21
Cc1ccc2c(CN3CCN(S(=O)(=O)/C=C/c4ccccc4)CC3)cc(=O)oc2c1	0%	-89*	-32
Cc1ccc(OCc2nc(-c3ccccn3)no2)c(Br)c1	10µM*	-2	3
CCc1ccc2c(c1)C(=O)C(=O)N2CC(=O)Nc1ccc(NC(=O)c2ccccn2)cc1	-5%	4	-1
O=C(NC1CC2CCC(C1)N2Cc1ccccc1)c1cccc(F)c1 (configuration not stated)	.	-2	21
O=C(NCCCN1CCN(c2ccc(F)cc2)CC1)NC12CC3CC(CC(C3)C1)C2	.	-83*	?
O=C(CCN1CCN(c2ccc(F)cc2)CC1)Nc1ccccc1F	-1%	-12	9
C=CCn1c(Cc2csc(N)n2)nnc1SCC(=O)Nc1ccc(C(=O)OCC)cc1	2%	2	-5
CCc1cc(C=NC2CCCCC2)c(O)s1	-4%	11	-135*
N#C/C(=C\c1cn(Cc2ccc(C#N)cc2)c2ccccc12)C(=O)NCc1cccs1	-2%	-86*	-26
N=c1nc2n(cc1F)C1OC(CO)C(O)C1O2 (configuration not stated)	.	0	5
Cc1c(O)ccc2c(CN3CCN(C/C=C/c4ccccc4)CC3)cc(=O)oc12	.	-97*	-75*
Cc1cccc(OCc2nnc(SCC(=O)N(c3ccccc3)C3CCS(=O)(=O)C3)o2)c1 (configuration not stated)	.	22	7
O=C1c2ccccc2-c2nc3ccccc3cc21	.	-7	11
CCCCN1CC[C@H]2C=CC[C@@H](C(=O)Nc3ccc(Cl)cc3Cl)[C@H]2C1=O	.	14	3
COc1ccc(-c2nc(-c3ccccc3)c(NC(C)(C)C)o2)cc1	1%	.	.
COC(=O)[C@H]1C[C@H](OC(=O)NCc2ccccc2F)[C@@]2(O)CN(S(=O)(=O)c3ccc(C)cc3)CC2[C@H]1C(=O)OC (some centres not stated)	.	3	5
COc1ccc(C(=O)NC2CC2)cc1OC1CCN(Cc2ccccc2F)CC1	.	-44	20
COc1cc(/C=C2\SC(N)=NC2=O)ccc1OCC(=O)Nc1ccccc1C	.	-1	9
CCOc1ccc(C(=O)N2CCN(c3cccc(Cl)c3)CC2)cc1	0%	-14	.
O=C(CCc1ccccc1)Nc1ccnn1C1CCN(C/C=C/c2ccccc2)CC1	.	?	22
CCc1ccc(N(C(=O)CNC(=O)c2ccco2)C(C(=O)NC2CCCC2)c2cccnc2)cc1 (configuration not stated)	.	-9	5
SMILES	Luc counter	KCNH2 3.1 inh	hERG WT inh
COc1cccc(-c2cccc(NC(=O)C3CCN(Cc4cnn(C)c4)CC3)c2)c1	.	0	21
O=C(Nc1ccc(-c2cn3ccccc3n2)cc1)c1ccc(Cl)cc1	-2%	-43	19
COc1ccc(-n2c3c(c(=O)[nH]c2=O)C(NS(=O)(=O)c2ccc(Cl)cc2)(C(F)(F)F)C(=O)N3)cc1 (configuration not stated)	.	12	-98*
O=C(OCc1ccc([N+](=O)[O-])cc1)c1cc(S(=O)(=O)N2CCCCC2)ccc1N1CCOCC1	.	-80*	-93*
Cc1cccc(CN2CCC(C(=O)Nc3cccc(-c4cscn4)c3)CC2)n1	.	9	29
CSc1ccc(/C=N/NC(=O)CN2CCN(Cc3ccc(Cl)cc3)CC2)cc1	0%	-106*	-41
COc1ccc(Br)cc1/C=N/Nc1ccccn1	.	-4	-4
N#Cc1ccccc1S(=O)(=O)N1CCN(C(=O)C2CCCCC2)CC1	.	7	-17
O=C(Nc1cccc2ccccc12)/C(=C/c1cccc([N+](=O)[O-])c1)NC(=O)c1cccs1	5%	-89*	-15
Cc1ccc(C(=O)Oc2ccc(C(=O)COC(=O)C3CC(=O)N(Cc4ccco4)C3)cc2)cc1 (configuration not stated)	-1%	-87*	-1
CC1Cc2ccccc2N1C(=O)CSc1nncs1 (configuration not stated)	.	-9	-15
c1ccc2sc(-c3ccc4c(c3)OCO4)nc2c1	13µM*	-3	-3
Cc1cccc(OCCCC(=O)Nc2nnc(C3CCCO3)s2)c1C (configuration not stated)	.	-2	3
CN(C)Cc1c(C(=O)N/N=C/c2ccco2)nnn1-c1nonc1N	.	-1	3
COc1cc2c(cc1OC)CN(C(=O)CNS(=O)(=O)c1ccc(C)c(C)c1)CC2	.	-7	-5
O=C(/C=C/Nc1ccc(F)cc1F)c1cccs1	7.9µM*	-6	4
C[C@@H]1CN([C@H](C)CO)C(=O)CCCn2nncc2CO[C@H]1CN(C)S(=O)(=O)c1ccccc1	.	-19	-9
O=C(NNC(=O)c1ccccc1O)c1ccc(NS(=O)(=O)c2ccc(F)cc2)cc1	.	-3	-1
CCOc1ccccc1OCCN1CCC(Cc2ccccc2)CC1	1%	?	5
Cc1cccc(N(Cc2ccccc2)C(=O)c2ccc(F)c(S(=O)(=O)N3CCOCC3)c2)c1	.	-12	21
COc1ccc(-c2nc(NC(=O)C3=NN(c4cccc(C)c4)C(=O)CC3)sc2C)cc1	-1%	-4	-21
Cc1cccnc1NC1CCCCC1	-2%	-13	.
CCN(CC)C(=O)C1=C(C)N(CCCOC)C(=O)C(CC(=O)NCC2CCCCC2)C1 (configuration not stated)	.	3	-3
CCN1CCN(c2cc(C)c3cc(NC(=S)N(C)Cc4ccccc4)ccc3n2)CC1	.	-70*	-7
CCOc1ccc(-n2c(-c3ccc(Br)cc3)c[n+]3c2CCCCC3)cc1	2%	-85*	-81*
SMILES	Luc counter	KCNH2 3.1 inh	hERG WT inh
N#C/C(=C\c1cn(CCOc2ccccc2)c2ccccc12)C(=O)NCc1ccco1	-1%	-8	5
Cc1oc(-c2ccccc2Cl)nc1CS(=O)CC(=O)NC1CC1 (configuration not stated)	.	8	-261*
O=C(N/C(=C\c1ccccc1)C(=O)N1CCOCC1)c1ccccc1Br	.	3	-9
CCCCNc1cccc2c1S(=O)(=O)N(CCCC)CC(COCc1ccccc1)O2 (configuration not stated)	.	-16	-3
COc1cccc(OC)c1OCCCCN1CCCC1	-5%	-16	-1
COc1ccc(C2N(C(C)=O)CCN2S(=O)(=O)c2ccc(C)cc2)cc1 (configuration not stated)	.	5	1
Cn1cccc1/C=C1\CCc2ccccc2C1=O	10µM*	-1	-9
CCOC(=O)C(CC1=CS(=O)(=O)c2ccc(Cl)cc21)(NC(C)=O)C(=O)OCC	.	-13	-6
C[C@H]1CN([C@@H](C)CO)C(=O)CCCn2nncc2CO[C@H]1CN(C)C(=O)C1CC1	.	-1	0
COc1ccc2c(Cl)c(C(=O)N/N=C/c3cccnc3)sc2c1	.	-1	-1
Cc1cccc(C)c1-n1nnnc1S(=O)(=O)Cc1ccccc1Cl	1%	-94*	-8
